High-throughput results from PubChem BioAssay.
Only some compounds are listed: those with a hit (about 1.7% of all), similar ones and a draw of the others.
LANA-H2A inh: blocks KSHV LANA binding to histone H2A/H2B. cell-free LANA-H2A/H2B peptide, fluorescence polarization. inhibition, % (no concentration beside the values). actives 0.6% (n = 320,000); in the data active = inhibition mostly above about 10%, no sharp cut-off; inactive = mostly below about 6.7%
HDAC3 inh: blocks human histone deacetylase 3 | O15379 | recombinant HDAC3, fluorogenic peptide/trypsin coupled, fluorescence | inhibition, % at 8.3 µM | actives 0.15% (n = 320,000); in the data active = inhibition above about 26%, passing the limit was not always enough; inconclusive = no clear call, values can overlap the other calls
Target sequence (O15379 whole entry, looked up): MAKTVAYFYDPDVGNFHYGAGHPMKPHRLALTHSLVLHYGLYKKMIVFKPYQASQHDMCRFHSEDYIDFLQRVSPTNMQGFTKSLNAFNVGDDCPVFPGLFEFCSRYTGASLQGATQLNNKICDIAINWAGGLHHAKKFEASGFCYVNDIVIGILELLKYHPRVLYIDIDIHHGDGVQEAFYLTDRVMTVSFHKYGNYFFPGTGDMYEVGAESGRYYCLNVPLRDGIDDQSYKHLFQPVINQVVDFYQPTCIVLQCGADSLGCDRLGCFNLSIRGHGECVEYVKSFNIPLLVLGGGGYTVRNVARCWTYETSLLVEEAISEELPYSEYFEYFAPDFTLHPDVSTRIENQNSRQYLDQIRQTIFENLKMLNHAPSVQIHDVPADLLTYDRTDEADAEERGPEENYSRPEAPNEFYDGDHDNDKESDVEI
CTSL1 counter: blocks F. hepatica cathepsin L1 in PFM18AAP counter-screen. recombinant F. hepatica cathepsin L1, Z-Leu-Arg-MCA fluorescence. inhibition, % at 5.96 µM. actives 0.49% (n = 300,000). AID 1906;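 active = inhibition above the mean of all tested compounds plus 3 SD, set per screening campaign, cut at about 17% in these data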;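 note: 0% = plate median of test compound wells and 100% = 1 µM Z-Phe-Ala-diazomethylketone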
HTR2A ag: agonists of mouse serotonin 5-HT2A receptor (HTR2A). CHO-K1 mHTR2A beta-arrestin complementation, luminescence; percent of 30 µM serotonin response. activation, % at 7.6 µM. actives 0.66% (n = 360,000). AID 624169;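 active = activation above a run cutoff, the mean activation of all tested compounds plus 3 SD, cut at about 14% in these data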;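 note: 0% = plate median of compound wells and 100% = 30 µM serotonin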
Numbers without * were called inactive; ? = inconclusive; . = no result given; + = active, no number.

SMILES | LANA-H2A inh | HDAC3 inh | CTSL1 counter | HTR2A ag
Nc1ccc(-c2c3ccc(=O)cc-3oc3cc(O)ccc23)cc1C(=O)O | 38* | 11 | 4 | 0
O=C1NC(=S)NC(=O)C1=Cc1ccccc1C(=O)O | . | . | . | 0
COc1ccc(Br)cc1C1CC(=O)N2CN(C)CSC2=C1C#N (configuration not stated) | -3 | 2 | 4 | -6
O=C(c1ccco1)N1CCN(CC(O)COc2ccc3oc4ccccc4c3c2)CC1 (configuration not stated) | 2 | -1 | 2 | 14*
COc1ccc(C2=Nn3c([n+](C)c4ccccc43)SC2)cc1 | 4 | 31* | 8 | -2
O=C(N/N=C\c1c[nH]c2ccccc12)c1ccc(O)cc1 | 74* | 4 | . | -4
COC(=O)[C@H](Cc1ccccc1)NC(=O)Cn1cnc2c(OCc3ccccc3)ncnc21 | -298 | 7 | . | 1
Cc1cc(CSC(=N)N)c(CSC(=N)N)cc1C | 19* | 0 | 3 | 0
CN(C(=O)CCc1nnc(-c2ccc(-c3ccccc3)cc2)o1)C1CCOCC1 | 15* | 1 | -1 | 5
CCC(C)[C@H](N)c1nnc(SCC(=O)Nc2ccc(C)cc2C)o1 (some centres not stated) | 2 | -2 | 32* | 6
CCN1CCC(O)(C(C(=O)OC)c2ccccc2)CC1 (configuration not stated) | . | . | . | -8
COC(=O)Cc1cc(=O)oc2cc(OC)ccc12 | 67* | -40 | 1 | 2
COC(=O)c1ccc(-c2noc(CN(C)Cc3ccncc3C)n2)cc1 | -1 | -10 | 1 | 9
CC1(c2nc3ccccc3[nH]2)c2ccccc2C(=O)N1Cc1ccccc1 (configuration not stated) | . | . | . | 1
Cc1ccc(N(CC(N)=O)C2SC(=O)NC2=O)cc1 (configuration not stated) | 22* | 9 | 3 | 7
Cc1ccc(C)c(S(=O)(=O)N2CCN(c3nc(-c4cccnc4)nc4ccccc34)CC2)c1 | 0 | -1 | . | -8
O=c1[nH]c(=O)n(-c2cc(Br)c(O)c(Br)c2)cc1Br | 0 | -2 | 33* | 3
COc1ccc(-n2nc3c(c2NC(=O)CCl)CSC3)cc1 | 4 | 0 | 72* | -6
O=C(NC1CCC1)C1CCC(=O)N(Cc2ccccc2F)C1 (configuration not stated) | -3 | -5 | -1 | 5
CCOc1ccccc1NC(=O)CN1CCCCCC1 | 1 | -4 | -1 | 3
O=c1[nH]c(Cc2ccccc2)nc2c1oc1ccccc12 | 8.2* | -6 | 5 | 4
COc1ccc(S(=O)(=O)n2nc(OC(=O)c3c(-c4ccccc4Cl)noc3C)cc2N)cc1 | -2 | -1 | 18* | -6
CC(C)Cc1ccc(CN2CCCC(NC(=O)c3ccoc3)C2)cc1 (configuration not stated) | 3 | . | 8 | -10
O=C(NCC(=O)N1CCN(S(=O)(=O)c2ccc3c(c2)OCCO3)CC1)c1ccccc1Cl | 3 | 6 | . | 1
O=C(Nc1cccc2c1C(=O)NC2=O)c1ccc(N2C(=O)CCC2=O)cc1 | 0 | -15 | 42* | 10
SMILES | LANA-H2A inh | HDAC3 inh | CTSL1 counter | HTR2A ag
Cc1ccn2nc(C(=O)OCC(=O)N(CC(C)C)C3CCS(=O)(=O)C3)nc2n1 (configuration not stated) | 80* | -8 | . | 6
CCCOc1ccc(CN(C)c2ncnc(N)n2)cc1 | 3 | 0 | -3 | -3
CC(=O)Nc1ccc(NC(=O)N2CCCCC2)cc1 | 4 | 1 | 20* | -3
OCCCc1nc2n(n1)C(c1cccs1)C=C(c1ccc(Br)cc1)N2 (configuration not stated) | 102* | 0 | 0 | .
CCOc1cc(N2CCOCC2)c(OCC)cc1NC(=O)COC(=O)c1cc2ccccc2cc1O | -3 | -3 | 58* | -2
O=C(Nc1ccc(N2CCOCC2)c2nonc12)C1CCCC1 | -1 | 0 | -4 | -7
CSc1cccc(N2CC(C(=O)N(CC(C)C)c3c(N)n(Cc4ccccc4)c(=O)[nH]c3=O)CC2=O)c1 (configuration not stated) | -3 | 12 | -2 | 3
O=C(c1cccs1)N1CCN(Cc2ccncc2)CC1 | -2 | 2 | 0 | 8
COC(=O)[C@@]1(Cc2ccc(F)cc2)[C@H]2c3cc(C(=O)N4CCCC4)n(CCc4ccccn4)c3C[C@H]2CN1C(=O)c1ccccc1 | 18* | -1 | 1 | .
COc1cc(CN(CC2CCCO2)C(=O)c2ccco2)cc(OC)c1OC (configuration not stated) | -4 | 3 | -1 | -4
CN(C)c1ccc(/C=N/NC(=O)CNC(=O)c2ccc3c(c2)OCCO3)cc1 | 25* | -28 | 0 | -8
O=C(Nc1ccc(F)cc1)N1CCCCCC1 | 0 | -4 | -2 | 0
Cc1ccc(N2C(=O)C(Cl)=C(N3CCCCCC3)C2=O)c(C)c1 | 2 | -3 | 4 | -2
NC(=O)c1cccc(-c2csc(C(O)c3ccccc3)n2)c1 (configuration not stated) | . | . | . | -4
COC(=O)CN1C(=O)C(O)(CC(=O)c2ccccc2)c2ccccc21 (configuration not stated) | 6 | -8 | -3 | 0
Oc1ccccc1/C=N/Nc1ccccc1 | 3 | 8 | -5 | 0
O=C(Nc1nccs1)c1cccc(NC(=O)C(F)(F)F)c1 | 3 | -4 | -2 | 1
COc1ccc(/C=N/NC(=O)c2nn(-c3ccccc3)c(=O)c3c(N)scc23)cc1 | 1 | 0 | 31* | -3
CC(=O)c1ccc(CCCCCCCCCC(=O)O)s1 | 2.8* | 4 | 2 | 3
CC(C)C[C@H](NC(=O)c1nc[nH]c1C(=O)NC1CCN(C(=O)OC(C)(C)C)CC1)C(=O)OCc1ccccc1 | -1 | 44* | 5 | 6
Cc1cc(=O)oc2cc(OCC(=O)N/N=C/c3cc([N+](=O)[O-])ccc3O)ccc12 | + | -5 | -3 | -2
CCCCN(C(=O)c1cccc(S(=O)(=O)N2CC(C)OC(C)C2)c1)c1c(N)n(CC(C)C)c(=O)[nH]c1=O (configuration not stated) | -3 | -2 | 1 | -1
C[C@@H]1CN([C@@H](C)CO)C(=O)CCCn2nncc2CO[C@@H]1CN(C)S(=O)(=O)c1cccc(C#N)c1 | . | . | . | -4
